This is a sample that favours compounds with a hit; in the whole collection about 2.9% have one here.
PAFAH1B2 inh: PAFAH1B2 enzyme inhibitors, primary screen, biochemical, fluorescence polarization, human. Platelet-activating factor acetylhydrolase IB subunit alpha2 (Homo sapiens), P68402. recombinant PAFAH1B2, FP-rhodamine activity probe. inhibition, % at 3.39 µM. actives 1.2% (n = 340,000);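 active means inhibition above the mean of all tested compounds plus 3 SD, cut at about 24% in these data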;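 further: 0% = enzyme with DMSO and 100% = wells lacking PAFAH1B2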
Target sequence (P68402 whole entry, looked up): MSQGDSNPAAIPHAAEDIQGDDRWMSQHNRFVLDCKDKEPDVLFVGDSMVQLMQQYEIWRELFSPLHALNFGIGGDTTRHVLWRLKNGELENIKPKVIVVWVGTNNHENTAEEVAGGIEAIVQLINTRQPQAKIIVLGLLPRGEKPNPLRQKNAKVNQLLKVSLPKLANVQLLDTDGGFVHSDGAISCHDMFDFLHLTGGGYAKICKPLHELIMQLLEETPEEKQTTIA
PAFAH2 FP inh: PAFAH2 enzyme inhibitors, primary screen, biochemical, fluorescence polarization, human | recombinant PAFAH2, FP-rhodamine activity probe | inhibition, % at 3.39 µM | actives 0.99% (n = 340,000) | AID 492956, 2010;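 active means inhibition above the mean over all tested compounds plus 3 SD, cut at about 30% in these data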;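 further: inhibitors block probe labeling of enzyme so polarization drops; 0% = enzyme with DMSO and 100% = wells lacking PAFAH2 protein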
PAFAH1B3 FP inh: PAFAH1B3 enzyme inhibitors, primary screen, biochemical, fluorescence polarization, human | inhibition, % at 3.39 µM | Platelet-activating factor acetylhydrolase IB subunit alpha1 (Homo sapiens), Q15102 | recombinant PAFAH1B3, FP-rhodamine probe | actives 0.28% (n = 340,000);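 active means inhibition above the screen-wide average of all tested compounds plus 3 SD, cut at about 25% in these data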;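 further: 0% = enzyme with DMSO only and 100% = wells lacking PAFAH1B3 protein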
pPAFAH inh: pPAFAH enzyme inhibitors, primary screen, biochemical, fluorescence polarization, human; Platelet-activating factor acetylhydrolase (Homo sapiens), Q13093; recombinant pPAFAH, FP-rhodamine probe fluorescence polarization; inhibition, % at 3.39 µM; actives 1.5% (n = 330,000); AID 463082, 2010;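 active means inhibition above the mean inhibition across the screen plus 3 SD, cut at about 25% in these data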;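 further: inhibitors block binding of the rhodamine activity-based probe so polarization drops; 0% = enzyme with DMSO and 100% = wells lacking pPAFAH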
Target sequence (Q13093 whole entry, looked up): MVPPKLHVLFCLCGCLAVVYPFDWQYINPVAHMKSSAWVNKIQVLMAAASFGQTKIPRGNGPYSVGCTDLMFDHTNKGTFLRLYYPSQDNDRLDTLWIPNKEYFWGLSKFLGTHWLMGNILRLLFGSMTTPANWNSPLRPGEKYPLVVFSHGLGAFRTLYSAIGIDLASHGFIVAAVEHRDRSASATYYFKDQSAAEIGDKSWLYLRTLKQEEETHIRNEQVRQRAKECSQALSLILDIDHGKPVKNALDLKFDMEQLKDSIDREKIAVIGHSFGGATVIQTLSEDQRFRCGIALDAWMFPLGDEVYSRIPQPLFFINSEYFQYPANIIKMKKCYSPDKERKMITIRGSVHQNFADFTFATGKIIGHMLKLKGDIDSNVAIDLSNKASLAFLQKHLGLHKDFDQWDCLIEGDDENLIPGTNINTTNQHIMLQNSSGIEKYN
EBNA-1 inhibitor: EBNA-1 DNA-binding inhibitors, primary screen, biochemical, fluorescence polarization; inhibition, % at 14.8 µM; actives 0.34% (n = 300,000); AID 1950, 2009; in the data active means inhibition above about 28%
ZTA DNA inh: blocks Epstein-Barr virus ZTA, an EBNA-1 counter-screen; actives 0.15% (n = 320,000); inhibition, % at 11 µM; AID 2234; ZTA-DNA binding, fluorescence polarization; in the data active means inhibition above about 33%
EBNA-1 inh conf: EBNA-1 DNA-binding inhibitors, retest, confirmation, biochemical, fluorescence polarization, triplicate | shares compounds with EBNA-1 inhibitor | Recombinant EBNA-1 DBD, Cy5-DNA fluorescence polarization | inhibition, % at 14.8 µM | actives 35% (n = 830) | AID 2292, 2010;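 active means mean inhibition across replicates above a set limit taken from the earlier primary screen, cut at about 28% in these data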;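 further: plate controls were EBNA-1 protein with DMSO for no effect and wells lacking EBNA-1 for full effect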
ZTA DNA inh trip: EBV Zta DNA binding inhibitors, counter-screen for EBNA-1 inhibitor project, biochemical, fluorescence polarization, triplicate. 830 tested, under 10 active. inhibition, % at 11.1 µM. Zta-ZRE DNA binding, Cy5 fluorescence polarization. shares compounds with EBNA-1 inhibitor;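 active means mean inhibition over triplicates above a set limit taken from the primary EBNA-1 screen, cut at about 37% in these data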;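 further: purified full length Zta protein with Cy5 labeled ZRE DNA probe; 0% = Zta with DMSO and 100% = wells lacking Zta protein; inhibitors lower polarization by freeing the labeled DNA probe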
Zta DNA confirm: EBV Zta binding to ZRE DNA, inhibitors, confirmation, biochemical, fluorescence polarization, triplicate. shares compounds with ZTA DNA inh. inhibition, % at 11.1 µM. actives 30% (n = 320). AID 2361, 2010;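 active means mean inhibition across triplicate runs above the hit threshold derived for the original primary screen, cut at about 33% in these data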;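 further: 0% = Zta with DMSO and 100% = wells lacking Zta protein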
EBNA1 counter: EBNA-1 DNA-binding inhibition, counter-screen for ZTA inhibitor project, biochemical, fluorescence polarization | shares compounds with ZTA DNA inh | inhibition, % at 14.8 µM | 320 tested, under 10 active; call rule not given here
PAFAH2 FP conf: PAFAH2 enzyme inhibitors, confirmation, biochemical, fluorescence polarization, human. shares compounds with PAFAH2 FP inh. recombinant PAFAH2, FP-rhodamine activity probe. inhibition, % at 3.39 µM. actives 65% (n = 2,300);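 active means mean inhibition over three repeats above a set limit taken from the earlier primary screen, cut at about 30% in these data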;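 further: inhibitor blocks binding of rhodamine activity probe so polarization falls; 0% = enzyme with DMSO and 100% = wells lacking PAFAH2 protein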
PAFAH1B3 confirm: PAFAH1B3 enzyme inhibitors, confirmation, biochemical, fluorescence polarization, human | shares compounds with PAFAH1B3 FP inh | actives 30% (n = 390) | inhibition, % at 3.39 µM | recombinant PAFAH1B3, FP-Rh activity-based probe;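 active means average inhibition over triplicate runs above the hit cutoff set in the earlier primary screen, cut at about 25% in these data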;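 further: 0% = enzyme with DMSO and 100% = wells lacking PAFAH1B3 protein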
* hit, by the source's call; x = no result given.

SMILES	PAFAH1B2 inh	PAFAH2 FP inh	PAFAH1B3 FP inh	pPAFAH inh	EBNA-1 inhibitor	ZTA DNA inh	Zta DNA confirm	EBNA1 counter	others
COc1cc(Cn2nnc3ccccc32)cc(Br)c1O	4.7	5.3	0.6	3.6	-6.1	-14.7	x	x
O=C(COC(=O)/C=C/c1cccc(F)c1)NC(=O)NCc1ccccc1	2.2	-10.2	7.4	-1.3	x	x	x	x
CCOC(=O)NN1C(=O)c2ccccc2NC1c1ccc(N(C)C)cc1 (centres undefined)	3.0	6.3	7.1	6.2	-4.5	33.0*	6.2	0.1
CCc1ccc(OCC(=O)NNC(=O)c2ccc(NC(=O)C3CC3)cc2)cc1	6.3	-1.5	3.7	-0.2	-0.8	-1.6	x	x
CC(=O)NS(=O)(=O)c1ccc(NS(=O)(=O)c2ccc(F)cc2)cc1	3.5	8.2	6.9	0.2	-1.0	12.8	x	x
CC(C)C1NC(=S)N(C2CCCCC2)C1=O (centres undefined)	3.7	11.3	4.0	5.9	-6.6	-19.4	x	x
Cc1ccc(-n2[nH]c(C)c(C=Nc3ccc4[nH]c(=O)[nH]c4c3)c2=O)cc1C	-0.1	13.1	9.2	17.5	-6.9	52.5*	14.1	-1.8
O=C(Nc1cccc(C(=O)N2CCCCCC2)c1)c1ccco1	4.4	-1.2	-3.3	8.4	1.1	39.9*	-2.1	-3.0
CC(=O)O/C(=C\c1cn(C(C)=O)c2ccccc12)C(=O)O	-2.7	-4.8	6.0	0.2	0.8	157.6*	4.9	-1.1
CC[C@]12c3[nH]c4cc(CCC(=O)N(C)C)ccc4c3CCN1C(=O)[C@@H](CC(=O)NCCN1CCOCC1)C[C@@H]2C(=O)N1CCN(C(=O)C2CC2)CC1	3.0	2.9	2.9	4.9	x	x	x	x
O=C(O)c1ccc(N/N=C/C2=C(N3CCOCC3)C(=C\c3ccccc3)/CC2)cc1	4.2	8.5	8.1	28.2*	13.9	68.6*	6.4	5.4
CC(C)OC(=O)CSc1nc(Cc2cccs2)nc2ccccc12	0.5	-0.2	-0.8	3.0	-1.0	0.0	x	x
Oc1ccc(N=Cc2ccc(-c3cccs3)s2)cc1	14.5	8.9	15.8	21.6	-1.4	46.5*	46.6*	1.1
COc1ccccc1CN1C(=O)[C@@H]2C(CCC(N)=O)NC3(C(=O)Nc4c3ccc(Cl)c4C)[C@@H]2C1=O (some centres undefined)	5.5	-13.3	6.3	3.0	-1.7	-10.8	x	x
Cc1cc(Nc2cccc(F)c2)n2nc(C)nc2n1	1.6	1.4	12.9	-7.0	-1.8	107.1*	-9.1	-7.6
Cc1cc2cc(C#N)c(N3CCOCC3)nc2cc1Cl	1.8	3.6	8.3	6.0	-5.6	-6.9	x	x
COc1ccccc1NC(=O)COC(=O)c1c[nH]c2ccccc12	-1.2	18.8	6.1	-0.2	x	-3.0	x	x
Cc1nnc(SCC(=O)NC2CCCCC2)n1N	0.5	-0.2	1.1	4.3	x	x	x	x
CCOCCCN(C(=O)CCC(=O)Nc1cc(C)on1)C(C(=O)NC(C)(C)C)c1ccccc1Cl (centres undefined)	4.3	-4.6	-1.6	-4.5	-11.1	15.5	x	x
CC(=O)c1csc(COc2ccc(Cl)cc2)n1	8.3	-5.6	1.4	4.2	3.5	17.5	x	x
O=C(CNC(=O)c1ccc(Cl)cc1)OCCCOC(=O)CNC(=O)c1ccc(Cl)cc1	3.3	3.7	8.3	4.1	-9.2	-2.5	x	x
Cc1cccc(NC(=O)CCNS(=O)(=O)c2ccc3[nH]c(=O)oc3c2)c1	1.0	-4.2	4.4	-0.9	-5.0	197.9*	-15.8	-5.0
CC1CCCC(NC(=O)CSc2n[nH]c(=O)n2Cc2ccccc2)C1C (centres undefined)	x	x	x	1.3	x	x	x	x
COc1cc(/C=C/c2[nH]c(=O)[nH]c(=O)c2[N+](=O)[O-])cc([N+](=O)[O-])c1O	5.9	0.9	6.1	19.4	-2.1	36.2*	55.4*	-8.3
O=C(COC(=O)/C=C/c1ccc(F)cc1)Nc1ccc(S(=O)(=O)N2CCOCC2)cc1	1.8	3.6	4.0	3.1	x	x	x	x
SMILES	PAFAH1B2 inh	PAFAH2 FP inh	PAFAH1B3 FP inh	pPAFAH inh	EBNA-1 inhibitor	ZTA DNA inh	Zta DNA confirm	EBNA1 counter	others
CCC(C)(O)c1[nH]c2ccc(C(=O)OC)cc2c1C (centres undefined)	-3.3	3.7	3.0	2.5	-1.9	6.1	x	x
COc1ccc(C2=NN(C(C#N)c3ccc(OC)cc3)C(c3ccccc3)C2)cc1 (centres undefined)	-3.6	8.7	3.2	7.4	4.8	34.7*	-5.5	-7.6
Cc1cc(C(=O)N/N=C/c2cc(N=Nc3ccccc3)ccc2O)n[nH]1	5.7	-17.2	28.6*	13.9	74.7*	17.0	x	x	EBNA-1 inh conf=-6.5;ZTA DNA inh trip=38.4*;PAFAH1B3 confirm=18.4
Cc1oc(-c2ccccc2)nc1C(=O)Nc1nccs1	4.4	31.9*	3.4	7.1	51.8*	11.3	x	x	EBNA-1 inh conf=0.2;ZTA DNA inh trip=-0.1;PAFAH2 FP conf=1.0
Cc1ccc(C(=O)OCC(=O)Nc2sc3c(c2C#N)CCCC3)cc1NC(=O)c1ccco1	-3.0	13.2	-24.9	21.0	9.5	-7.7	x	x
COC(=O)c1sc(S(=O)(=O)Nc2c(C)nn(C)c2C)c(C(=O)OC)c1C	4.5	0.6	1.9	x	x	x	x	x
O=C(Nc1ccc(N2CCCC2)cc1)C(Cl)c1ccccc1 (centres undefined)	11.9	9.0	2.4	15.4	27.2	49.2*	70.2*	36.4*
CCN(C(=O)c1cccc(S(=O)(=O)N2CCCCC2)c1)C1CCS(=O)(=O)C1 (centres undefined)	7.7	-1.2	0.9	x	x	x	x	x
Cc1cc(N/N=C/c2c(O)ccc3ccccc23)nc(-c2ccccc2O)n1	13.2	20.1	29.5*	21.3	49.0*	12.1	x	x	EBNA-1 inh conf=20.5;ZTA DNA inh trip=1.2;PAFAH1B3 confirm=14.9

High-throughput results as filed in PubChem BioAssay.
